Experimental data from PubChem BioAssay AID1456 (Vanderbilt High Throughput Screening Facility, 2008).
About 4,100 (2.2%) of roughly 190,000 compounds were called active. What follows is part of a selection rich in actives, with near analogues and random picks from the rest. A number with no mark means an inactive call.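 Rule for the calls: active = thallium flux slope and its plate-corrected score both differing from the plate sample mean at a set confidence after two filtering rounds, in either direction; inactive = the rest.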

The molecules below were run against Solute carrier family 12 member 5 (Homo sapiens) (UniProt Q9H2X9) (assay: KCC2 cotransporter modulators, thallium flux, primary screen, cell-based, HEK293 KCC2, FluoZin-2 fluorescence, MLSMR (AID 1456;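 note: slope of fluorescence scaled to starting intensity during 10 to 20 s after thallium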)). Settings: KCC2 cells, thallium flux FluoZin-2 fluorescence; at 10 µM.
Solute carrier family 12 member 5 (Homo sapiens), sequence (Q9H2X9 whole entry, looked up): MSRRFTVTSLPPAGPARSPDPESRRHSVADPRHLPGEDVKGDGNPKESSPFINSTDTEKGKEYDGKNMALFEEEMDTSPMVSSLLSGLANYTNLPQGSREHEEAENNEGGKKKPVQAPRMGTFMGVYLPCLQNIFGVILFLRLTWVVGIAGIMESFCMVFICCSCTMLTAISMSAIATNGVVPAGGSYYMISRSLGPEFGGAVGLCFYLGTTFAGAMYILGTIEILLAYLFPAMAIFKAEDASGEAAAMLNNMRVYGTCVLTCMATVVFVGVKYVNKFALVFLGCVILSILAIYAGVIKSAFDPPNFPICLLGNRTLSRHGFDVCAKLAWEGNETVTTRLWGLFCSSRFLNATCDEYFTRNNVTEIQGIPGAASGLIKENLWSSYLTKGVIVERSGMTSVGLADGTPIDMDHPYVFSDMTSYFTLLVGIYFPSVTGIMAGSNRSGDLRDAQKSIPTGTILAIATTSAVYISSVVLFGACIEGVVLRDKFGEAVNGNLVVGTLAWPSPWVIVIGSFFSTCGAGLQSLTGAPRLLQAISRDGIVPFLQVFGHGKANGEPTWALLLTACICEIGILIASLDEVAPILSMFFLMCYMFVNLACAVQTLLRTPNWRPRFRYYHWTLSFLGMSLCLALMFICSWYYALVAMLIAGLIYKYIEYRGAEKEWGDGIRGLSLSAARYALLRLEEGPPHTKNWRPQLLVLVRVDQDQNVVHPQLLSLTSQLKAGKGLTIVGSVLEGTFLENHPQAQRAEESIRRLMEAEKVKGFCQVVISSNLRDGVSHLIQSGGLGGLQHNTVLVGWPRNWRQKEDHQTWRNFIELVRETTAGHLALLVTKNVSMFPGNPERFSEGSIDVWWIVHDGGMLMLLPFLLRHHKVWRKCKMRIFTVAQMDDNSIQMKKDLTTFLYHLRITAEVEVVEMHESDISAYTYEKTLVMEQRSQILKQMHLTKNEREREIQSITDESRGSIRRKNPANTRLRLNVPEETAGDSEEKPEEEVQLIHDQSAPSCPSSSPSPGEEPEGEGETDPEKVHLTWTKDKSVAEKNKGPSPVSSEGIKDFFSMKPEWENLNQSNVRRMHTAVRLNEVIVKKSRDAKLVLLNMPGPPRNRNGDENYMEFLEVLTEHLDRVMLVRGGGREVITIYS

| Structure (SMILES) | B-score of Tl+ flux slope (higher = more flux/activation; lower = inhibition) |
| --- | --- |
| O=C(CSC1c2ccccc2-c2ccccc21)N/N=C/c1ccccc1 | 2.57 (active) |
| CNC(=O)O/N=C(\N)Cc1csc2ccccc12 | 0.111 |
| COc1cc(OC)cc(C2(C#N)CCN(C)CC2)c1 | -0.32 |
| CSc1ccc(C(=O)C2CCCN(Cc3ccn[nH]3)C2)cc1 (stereo not given) | 0.628 |
| CCC1(C)CC(CCNCc2ccc(N(C)C)cc2)(c2ccc(F)cc2)CCO1 (stereo not given) | 1.55 |
| Cc1ccc(CN2CCCC(C(=O)c3ccc4c(c3)OCO4)C2)cc1C (stereo not given) | -0.421 |
| CCCCC(=O)N/N=C/c1c(O)n(-c2ccccc2)c(=O)[nH]c1=O | -0.272 |
| COc1cc(-n2c(=S)[nH]c3ccc(C)cc3c2=O)c(Cl)cc1Cl | 69.6 (active) |
| COc1cccc(CN2CCCC(C(=O)c3ccccc3SC)C2)c1O (stereo not given) | -3.42 |
| c1cc2c(cc1[C@H]1OC[C@H]3[C@@H]1CO[C@@H]3c1ccc3c(c1)OCO3)OCO2 | 0.711 |
